Cruzain inh noDet – blocks cruzain activity in detergent-free assay | Potency, µM, inactives show max response, negative = inhibition, most hits filed as inhibitors | P25779 | purified cruzain, Z-FR-AMC fluorescence, no detergent | 2.3% of 200,000 active;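 also: plate controls were enzyme without inhibitor for no effect and buffer without enzyme for full effect; nearly all actives have a fitted effect of over 40% in size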
Target sequence (P25779 123-467 limits assumed): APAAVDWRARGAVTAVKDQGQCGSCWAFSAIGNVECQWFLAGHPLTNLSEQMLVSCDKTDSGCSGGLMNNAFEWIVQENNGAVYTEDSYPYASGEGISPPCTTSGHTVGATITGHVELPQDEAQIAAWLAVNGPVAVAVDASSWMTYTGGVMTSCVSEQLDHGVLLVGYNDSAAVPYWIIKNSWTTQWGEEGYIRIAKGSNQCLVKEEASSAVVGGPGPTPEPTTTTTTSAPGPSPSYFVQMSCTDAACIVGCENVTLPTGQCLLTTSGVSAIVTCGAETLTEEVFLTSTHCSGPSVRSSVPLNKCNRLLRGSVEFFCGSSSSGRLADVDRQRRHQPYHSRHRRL
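Purified cruzain at 1.5 nM, pre-incubated 15 min with compound at room temperature in 100 mM sodium acetate pH 5.5, 5 mM DTT, 0.00005% Triton X-100. Reaction started with 2 uM Z-FR-AMC; AMC fluorescence increase over 60 s gives rate.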
Cruzain Triton – blocks cruzain activity in presence of Triton detergent | 0.43% of 200,000 active | Potency, µM, for the others: max response, negative = inhibition, usual class: inhibitors | purified cruzain, Z-FR-AMC fluorescence, 0.01% Triton | P25779;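 also: plate controls were neutral wells for no effect and buffer without enzyme for full effect; nearly all actives have a fitted effect of over 40% in size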
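Steps: dispense cruzain (1.5 nM final) in acetate buffer pH 5.5 with DTT and 0.01% Triton X-100; pin-transfer compounds; incubate 15 min RT; add Z-FR-AMC (2 uM final); read fluorescence every 30 s, using the 60 s intensity change.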
Papain counter – counter-screen for cruzain inhibitors: papain inhibition. shares compounds with Cruzain Triton. purified papain, Z-FR-AMC fluorescence cleavage. 41% of 410 active. Potency, µM, without a hit: max response, negative = inhibition, actives largely listed as inhibitors;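 also: 0% = no-compound wells and -100% = no-enzyme wells; nearly all actives have a fitted effect of over 35% in size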
Target sequence (P00784 whole entry, looked up): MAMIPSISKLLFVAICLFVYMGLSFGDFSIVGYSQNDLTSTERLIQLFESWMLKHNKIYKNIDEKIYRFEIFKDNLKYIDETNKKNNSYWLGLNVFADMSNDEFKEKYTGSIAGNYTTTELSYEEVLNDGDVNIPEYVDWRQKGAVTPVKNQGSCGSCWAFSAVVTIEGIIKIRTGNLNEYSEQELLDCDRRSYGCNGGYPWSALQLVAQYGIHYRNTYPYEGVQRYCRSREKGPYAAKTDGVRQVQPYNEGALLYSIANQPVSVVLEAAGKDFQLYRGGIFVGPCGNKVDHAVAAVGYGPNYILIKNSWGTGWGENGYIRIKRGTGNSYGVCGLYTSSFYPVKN
Numbers without * were called inactive; ? = inconclusive; · = not tested or not shown; ! = not active in a repeat. Rows were chosen to be rich in hits. Some 2.4% of all compounds tested hit in one or more screens of this group. Calls follow the shape of the dose curve; as a rule, active = well fitted curve in the direction sought with a large enough effect; inconclusive = small, poorly fitted or top-dose-only effect, or another doubt; inactive = no such curve, though single readings can be large; an effect the other way counts as inactive or inconclusive. Potency is read from the fitted curve at half-maximal effect.

SMILES	Cruzain inh noDet	Cruzain Triton	Papain counter
Cc1ccc(S(=O)(=O)N[C@@H](Cc2ccccc2)C(=O)CCl)cc1	3.16µM*	7.08µM*	15.8µM*!
Cc1ccc(C(=O)N/C(=C\c2cccc([N+](=O)[O-])c2)C(=O)OCN2C(=O)c3ccccc3C2=O)cc1	15.8µM*	0.891µM*	-4.1%
CCc1nnc(NC(=O)CSc2nccn2-c2ccc(OC)cc2)s1	0.7%	1.7%	·
N#Cc1nc(Nc2cc(Cl)cc(Cl)c2)nc(NC2CCCC2)n1	·	·	1.41µM*
Cc1nc2c(=O)n(C)c(=O)nc-2n(C)n1	0.501µM*	1µM*	-1.2%
N#Cc1nc(Nc2cc(F)cc(F)c2)nc(NC2CCCC2)n1	·	·	0.316µM*
O=C(Nc1ccc2c(c1)OCCO2)NC1CCCCC1	1.8%	0.0%	·
Cc1ccc2c(Cl)cc(Cl)c(OCc3c(C)noc3C)c2n1	-23.8%	2.5%	·
COc1cc2c(cc1OC)-c1c(OC)c(OC)c(OC)c3ccnc(c13)C2=O	?	-6.3%	·
O=C(O)CCN1C(=O)c2ccc(NC(=O)CSc3ccccc3)cc2C1=O	0.9%	2.4%	·
Cc1cccc2cc(C#N)c(NCCNC(=S)NCCCN3CCOCC3)nc12	-3.2%	-7.9%	·
COc1ccc2cc(C)c3nnc(SCC(=O)Nc4nc(-c5ccccc5)cs4)n3c2c1	?	3.0%	·
COc1ccc(-c2cc(-c3cccs3)c(C#N)c(SCC(=O)NCc3ccccc3OC)n2)cc1	?	5.7%	·
CCN(CC)S(=O)(=O)c1cc(C(=O)OCC(=O)c2ccc3c(c2)NC(=O)CO3)ccc1Cl	2.8%	-4.2%	·
Cc1onc(-c2ccccc2Cl)c1C(=O)Nc1nnc(-c2ccc(Cl)cc2Cl)s1	?	-2.3%	·
COc1ccc(NC(=S)N(CCc2c(C)[nH]c3ccc(C)cc23)Cc2ccco2)cc1	?	-5.1%	·
COC(=O)c1cccc(C23CC4(C2)[C@H](CN(Cc2ccc(C(F)(F)F)cc2)[C@@H]4c2ccccc2)C3c2ccccc2)c1 (some centres not stated)	-29.5%	0.2%	·
CCNC(=O)c1c(O)c2ccccc2[nH]c1=O	1.4%	-2.4%	·
COc1cc(C(=O)Nc2ccc(Oc3ncnc4sc(-c5ccccc5)cc34)cc2)cc(OC)c1OC	9.8%	0.5%	·
O=C(CCN1C(=O)/C(=C/C=C/c2ccccc2)SC1=S)Nc1nccs1	3.16µM*	-0.7%	-5.7%
COc1cc(/C=N/NC(=O)COc2ccccc2[N+](=O)[O-])ccc1OC(=O)c1ccco1	?	-5.9%	·
CCNC(=O)c1ccc2nc(-c3ccccc3)c(-c3ccccc3)nc2c1	·	·	-14.5%
C/C(CC(=O)Nc1cc(Cl)ccc1Cl)=N\NC(N)=S	1µM*	1µM*	2.82µM*
COCCNC(=O)CN1CCN(C(c2ccccc2)c2ccccc2)CC1	0.9%	-1.7%	·
O=C(c1ccccc1)c1ccc(OCCCN2CCCCC2)cc1	6.8%	3.9%	·
SMILES	Cruzain inh noDet	Cruzain Triton	Papain counter
CCOC(=O)C(C#N)c1ccccn1 (configuration not stated)	-7.7%	-0.4%	·
O=C(c1ccccc1)c1ccc2nc(-c3ccc(NC(=O)c4ccccc4F)cc3)[nH]c2c1	?	-2.6%	·
CCc1ccc(NCCC(=O)c2ccc(Br)cc2)cc1	1.4%	-5.4%	·
Cn1cccc1/C=C1\SC(=S)N(NC(=O)c2ccccc2Cl)C1=O	12.7%	-9.9%	·
COc1ccc(/C=C/C(=O)N2CCC(c3ccccc3)C2)cc1 (configuration not stated)	-11.0%	-4.9%	·
COC(=O)c1sccc1NC(=O)/C=C/c1ccc(Cl)cc1	2.6%	-2.4%	·
COc1cccc(C(=O)Oc2cc3c4c(c2)C(C)=CC(C)(C)N4C(=O)C3=O)c1	14.1%	-3.8%	·
CC(=O)NC(C)c1nc2ccccc2n1C(C)C (configuration not stated)	3.5%	1.1%	·
CCOC(=O)C1=C(c2ccccc2)N=c2s/c(=C\c3ccco3)c(=O)n2C1c1cccs1 (configuration not stated)	?	-0.7%	·
O=C(NC(=S)Nc1cccc(Cl)c1N1CCCC1)c1ccc(-c2cccc([N+](=O)[O-])c2)o1	3.16µM*	-3.4%	7.5%
COc1ccc(NC(=O)c2ccc(-c3nc(CSc4ccccc4)c(C)o3)cc2)cc1OC	8.6%	-4.7%	·
Cc1cc2nnc(SCC(=O)NCc3cccs3)n2c(N)n1	-8.1%	1.4%	·
CCCCNc1ccc(-c2nc(-c3ccco3)no2)cc1[N+](=O)[O-]	?	-14.9%	·
O=C(Nc1nc2c(F)cccc2s1)c1ccc(S(=O)(=O)N2CCCc3ccccc32)cc1	-1.3%	1.2%	·
CSc1nc(N(CCO)CCO)c2sc3nc(-c4ccco4)c4c(c3c2n1)CCC4	3.16µM*	10µM*	12.6µM*
Cc1ccc2nc(NC(=O)C3CCN(S(=O)(=O)c4cccc5nsnc45)CC3)sc2c1	?	-5.7%	·
N#Cc1nc(Nc2cccc(-c3ccccc3)c2)nc(NC2CCCC2)n1	·	·	2.51µM*
O=[N+]([O-])c1ccc(/C=N/n2cnc3ccccc32)s1	10.2%	-6.6%	·
O=C(c1ccco1)N1CCN(c2ncnc3c2[nH]c2ccc(Cl)cc23)CC1	?	14.1µM*	-9.6%
Cc1ccc(CNC(=O)C2CCN(S(=O)(=O)c3ccc(F)cc3)CC2)cc1	-10.2%	-1.3%	·
Cc1ccc(COc2ccc3oc(-c4ccccc4)c(C(=O)O)c3c2)cc1	20µM*	?	31.6µM*
Cc1ccc(C)c(OCCn2cc(/C=C(\C#N)C(=O)NCc3ccco3)c3ccccc32)c1	?	-4.1%	·
O=[N+]([O-])c1cc(S(=O)(=O)Nc2cccc(C(F)(F)F)c2)ccc1-n1nnc2ccccc21	10µM*	3.98µM*	28.2µM*
C/C(CC(=O)Nc1ccc(Cl)c(Cl)c1)=N\NC(N)=S	0.316µM*	0.501µM*	-14.9%
Cc1ccccc1-n1c(C)cc(/C=C2/C(=N)N3C(c4ccccc4)=CSC3=NC2=O)c1C	3.16µM*	-0.7%	13.3%
SMILES	Cruzain inh noDet	Cruzain Triton	Papain counter
NC(=S)N/N=C/c1ccc(-c2cc(Cl)ccc2Cl)o1	0.631µM*	0.708µM*	4.47µM*
O=C(COC(=O)CNC(=O)C1CCCCC1)NC1CCCC1	·	·	31.6µM*
N#Cc1ccc(NC(=O)COC(=O)CNC(=O)C2CCCCC2)cc1	3.98µM*	3.98µM*	-16.6%
COc1ccc(C2=C/C(=C\c3cccc(OC(C)=O)c3)C(=O)O2)cc1	-19.2%	-4.7%	·
O=C(Nc1ccccc1)N1CCCc2ccccc21	-3.7%	0.6%	·
CCOC(=O)c1c(-c2ccc(C)cc2)csc1NC(=O)c1cc(-c2ccc(OC)cc2)on1	-9.9%	-0.2%	·
CCCCNC(=O)c1ccc2nc(-c3ccco3)c(-c3ccco3)nc2c1	15.8µM*	14.1µM*	15.8µM*
CC(=O)N1CCN(C(=S)c2ccc(-c3ccc(Cl)cc3)o2)CC1	?	8.91µM*	15.8µM*
CN1C(=O)/C(=N\OC(=O)c2cccc3ccccc23)c2ccccc21	7.94µM*	3.16µM*	15.8µM*
O=C(Nc1cccc(C(=O)Nc2ccc(S(=O)(=O)O)c3cc(S(=O)(=O)O)cc(S(=O)(=O)O)c23)c1)Nc1cccc(C(=O)Nc2ccc(S(=O)(=O)O)c3cc(S(=O)(=O)O)cc(S(=O)(=O)O)c23)c1	-5.3%	-6.6%	·
CCc1ccc(C(=O)COC(=O)CNC(=O)C2CCCCC2)cc1	·	·	-20.6%
CC(=O)CC(=O)Nc1cccc2c1CCCC2	0.9%	1.6%	·
CCC1CCC(c2nnc(-c3ccc(Br)cc3)o2)CC1 (configuration not stated)	-6.6%	-4.3%	·
COc1ccc(-c2nnc(NC(=O)c3ccc(S(=O)(=O)N4CCCc5ccccc54)cc3)o2)cc1	-23.3%	-0.5%	-3.5%
CCc1ccc(C(=O)COC(=O)CNC(=O)CNC(=O)Cc2ccccc2)cc1	-12.0%	2.6%	·
C/C(=N\NC(=S)NCCc1ccccc1)c1ccc(C)cc1	-11.6%	-8.2%	·
COc1cc2c(cc1NC(=O)/C=C/c1ccccc1)oc1ccccc12	?	0.5%	·
COc1ccc(NC(=O)c2cc(C3CC3)nc3c2c(C)nn3-c2ccccc2)cc1	-14.7%	-0.5%	·
O=c1c2ccccc2n(Cc2ccccc2F)c(=O)n1-c1cccc(F)c1	-4.2%	-2.1%	·
CCCCCCCCCC(=O)OCC(CO)OC(=O)CCCCCCCCC (configuration not stated)	-1.0%	-7.2%	·
CCn1nc(-c2ccccc2)nc2c(=O)n(C)c(=O)nc1-2	1.26µM*	2.24µM*	3.8%
